# Source: PubChem BioAssay (EPA / NIEHS)
# Inconclusive results are not listed. The source made the active and inactive calls. The calls were made as follows, unless noted: active = hit-call score of the fitted dose curve at least 0.9, where 1 is the maximum; inconclusive = response in the unintended direction; inactive = score below 0.9.
# Experiments:
# [1] = system: Sodium/Iodide Symporter (NIS), SLC5A5 (gene 6528); test: CPHEA_Stoker_NIS_Inhibition_RAIU: CPHEA's Radioactive Iodide Uptake (RAIU) Assay for Sodium/Iodide Symporter (NIS) Inhibition, Stoker and Laws Labs (AID 2283841)
# Procedure, shortened: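 hNIS-HEK293T-EPA cells incubated 2 h at room temperature with compound (0.001–100 uM, 0.5% DMSO) and 329 pM final 125I in HBSS/10 mM HEPES, pH 7.4. Intracellular 125I counted; normalised to DMSO maximal uptake, triplicate, three biological replicates.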
# [2] = CPHEA_Stoker_NIS_Cytotoxicity: Cytotoxicity Assessment for CPHEA's Radioactive Iodide Uptake (RAIU) Assay for Sodium/Iodide Symporter (NIS) Inhibition, Stoker and Laws Labs (AID 2283897);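 as to AC50: active means loss of ATP signal versus DMSO meaning cytotoxicity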
# Procedure, shortened: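 hNIS-HEK293T-EPA cells, human NIS expressed in HEK293T, treated 2 h with chemicals (0.001–100 uM, 0.5% final DMSO). ATP content read by CellTiter-Glo luminescence; loss of signal analysed relative to DMSO.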
# [3] = CEETOX_H295R_11DCORT_noMTC: CeeTox H295R High-throughput Steroidogenesis Assay for 11-Deoxycortisol (11DCORT), maximum tolerated concentration (MTC) filtered results only (AID 2283911; active = hit-call score of the fitted dose curve at least 0.9, where 1 is the maximum; inactive = score below 0.9); conditions: actives raise or lower the signal
# Procedure, shortened: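 H295R cells were prestimulated 48 h with 10 uM forskolin, then exposed 48 h to chemical (0.1% DMSO final). 11-Deoxycortisol in the medium was measured by MTBE extraction and HPLC-MS/MS, with bidirectional fitting versus DMSO and no MTC filtering of concentrations.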
# [4] = CEETOX_H295R_OHPREG_noMTC: CeeTox H295R High-throughput Steroidogenesis Assay for OH-Pregnenolone (OHPREG), maximum tolerated concentration (MTC) filtered results only (AID 2283912; active = hit-call score of the fitted dose curve at least 0.9, where 1 is the maximum; inactive = score below 0.9); conditions: actives raise or lower the signal
# Procedure, shortened: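 Readout is HPLC-MS/MS quantification of 17alpha-hydroxypregnenolone released by forskolin-stimulated H295R cells over 48 h of chemical exposure, DMSO as baseline.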
# [5] = CEETOX_H295R_OHPROG_noMTC: CeeTox H295R High-throughput Steroidogenesis Assay for OH-Progesterone (OHPROG), maximum tolerated concentration (MTC) filtered results only (AID 2283914; active = hit-call score of the fitted dose curve at least 0.9, where 1 is the maximum; inactive = score below 0.9); conditions: actives raise or lower the signal
# Experimental: (§1) CEETOX_H295R is a cell-based, multiplexed-readout assay that uses H295R, a human adrenal gland cell line, with measurements taken at 48 hours after chemical dosing in a 96-well plate.CEETOX_H295R_OHPROG_noMTC is one of 12 assay component(s) measured or calculated from the CEETOX_H295R assay (11 hormones and 1 viability assay). It is designed to make measurements of hormone induction, a form of inducible reporter, as detected with […] by HPLC-MS-MS technology. The concentrations for these components have not been pre-filtered for the maximum tolerated concentration (MTC) based on the MTT assay (_noMTC).Data from the assay component CEETOX_H295R_OHPROG_noMTC was analyzed into 1 assay endpoint. This assay endpoint, CEETOX_H295R_OHPROG_noMTC, was analyzed with bidirectional fitting relative to DMSO as the negative control and baseline of activity. […]
# (§2) Cell culture and media preparation procedures were conducted in accordance with OECD Test No. 456 guidelines, with minor modifications. […] For steroid quantification, media samples were shipped to OpAns, LLC (Durham, NC) on dry ice, and samples were thawed to room temperature prior to liquid-liquid extraction. […] Steroid hormones were separated by HPLC, eluted using a reverse phase C18 gradient with electrospray positive ionization, followed by quantification by tandem mass spectrometry (MS/MS). […]
# [6] = CEETOX_H295R_CORTISOL_noMTC: CeeTox H295R High-throughput Steroidogenesis Assay for Cortisol, maximum tolerated concentration (MTC) filtered results only (AID 2283916; active = hit-call score of the fitted dose curve at least 0.9, where 1 is the maximum; inactive = score below 0.9); conditions: actives raise or lower the signal
# Experimental: as §1, with “plate.CEETOX_H295R_CORTISOL_noMTC” for “plate.CEETOX_H295R_OHPROG_noMTC”, “CEETOX_H295R_CORTISOL_noMTC” for “CEETOX_H295R_OHPROG_noMTC”, “CEETOX_H295R_CORTISOL_noMTC,” for “CEETOX_H295R_OHPROG_noMTC,”
# as §2
# [7] = CEETOX_H295R_CORTIC_noMTC: CeeTox H295R High-throughput Steroidogenesis Assay for Corticosterone (CORTIC), maximum tolerated concentration (MTC) filtered results only (AID 2283917; active = hit-call score of the fitted dose curve at least 0.9, where 1 is the maximum; inactive = score below 0.9); conditions: actives raise or lower the signal
# Procedure, shortened: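 Forskolin-stimulated (10 uM, 48 h) H295R cells are dosed 48 h with chemical in DMSO (0.1% final); corticosterone change is quantified by HPLC-MS/MS and fitted bidirectionally against DMSO, unfiltered for MTT-derived MTC.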
# [8] = CEETOX_H295R_DOC_noMTC: CeeTox H295R High-throughput Steroidogenesis Assay for DOC, maximum tolerated concentration (MTC) filtered results only (AID 2283918; active = hit-call score of the fitted dose curve at least 0.9, where 1 is the maximum; inactive = score below 0.9); conditions: actives raise or lower the signal
# Procedure, shortened: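 H295R cells prestimulated 48 h with 10 uM forskolin, then exposed 48 h to test chemical (0.1% DMSO final). Medium 11-deoxycorticosterone extracted with MTBE, quantified by HPLC-MS/MS; bidirectional fit versus DMSO, concentrations not MTC-filtered.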
# [9] = CEETOX_H295R_PROG_noMTC: CeeTox H295R High-throughput Steroidogenesis Assay for Progesterone (PROG), maximum tolerated concentration (MTC) filtered results only (AID 2283920; active = hit-call score of the fitted dose curve at least 0.9, where 1 is the maximum; inactive = score below 0.9); conditions: actives raise or lower the signal
# Procedure, shortened: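 Progesterone synthesis in the human adrenal line H295R is measured by HPLC-MS/MS after 48 h chemical exposure following 48 h forskolin (10 uM) stimulation. Activity in either direction is fitted relative to DMSO.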
# [10] = CEETOX_H295R_ESTRADIOL_noMTC: CeeTox H295R High-throughput Steroidogenesis Assay for Estradiol, maximum tolerated concentration (MTC) filtered results only (AID 2283919; active = hit-call score of the fitted dose curve at least 0.9, where 1 is the maximum; inactive = score below 0.9); conditions: actives raise or lower the signal
# Procedure, shortened: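 Readout: dansyl-derivatized estradiol quantified by LC-MS/MS in medium from H295R cells dosed 48 h (0.1% DMSO) following 48 h forskolin (10 uM) prestimulation. Gain or loss of signal fitted against DMSO; no MTC filtering applied.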
compound,measurement,setting,value
CCCN(CCC)C(=O)SCC,outcome,[1],inactive
same,outcome,[2],inactive
CCOC(=O)C(C)Oc1ccc(Oc2nc3ccc(Cl)cc3o2)cc1 (stereo not drawn),outcome,[1],inactive
same,outcome,[2],inactive
C#CCOC(=O)[C@@H](C)Oc1ccc(Oc2ncc(Cl)cc2F)cc1,outcome,[1],inactive
same,outcome,[2],inactive
CCOC(=O)C(C)Oc1ccc(Oc2cnc3cc(Cl)ccc3n2)cc1 (stereo not drawn),outcome,[1],inactive
same,outcome,[2],inactive
N#CSCSc1nc2ccccc2s1,AC50,[1],50 µM (active)
same,outcome,[2],inactive
CCCCC(CC)COC(=O)c1ccccc1C(=O)O (stereo not drawn),outcome,[3],inactive
same,outcome,[4],inactive
same,outcome,[5],inactive
same,outcome,[6],inactive
same,outcome,[7],inactive
same,outcome,[8],inactive
same,outcome,[9],inactive
CSC(=O)c1cccc2nnsc12,outcome,[1],inactive
same,outcome,[2],inactive
O=C(O)c1ccccc1,outcome,[1],inactive
same,outcome,[2],inactive
CCN(Cc1c(F)cccc1Cl)c1c([N+](=O)[O-])cc(C(F)(F)F)cc1[N+](=O)[O-],outcome,[1],inactive
same,outcome,[2],inactive
COC(=O)c1ccccc1C(=O)O,outcome,[3],inactive
same,outcome,[4],inactive
same,outcome,[5],inactive
same,outcome,[6],inactive
same,outcome,[7],inactive
same,outcome,[8],inactive
same,outcome,[10],inactive
same,outcome,[9],inactive
CCCCOCCOCCOCc1cc2c(cc1CCC)OCO2,outcome,[1],inactive
same,outcome,[2],inactive
C=CCOC(Cn1ccnc1)c1ccc(Cl)cc1Cl (stereo not drawn),outcome,[1],inactive
same,outcome,[2],inactive
CCCCCCC(C)OC(=O)COc1nc(F)c(Cl)c(N)c1Cl (stereo not drawn),AC50,[1],11.3 µM (active)
same,outcome,[2],inactive
CCCCCOC(=O)COc1cc(N2C(=O)C3=C(CCCC3)C2=O)c(F)cc1Cl,outcome,[1],inactive
same,outcome,[2],inactive
CCOC(=O)NCCOc1ccc(Oc2ccccc2)cc1,AC50,[1],40.2 µM (active)
same,AC50,[2],34 µM (active)
CCCCOC(=O)C(C)Oc1ccc(Oc2ccc(C(F)(F)F)cn2)cc1 (stereo not drawn),outcome,[1],inactive
same,outcome,[2],inactive
CC(C)(c1ccc(O)cc1)c1ccc(O)cc1,outcome,[1],inactive
same,outcome,[2],inactive
CC(=O)[C@H]1CC[C@H]2[C@@H]3CCC4=CC(=O)CC[C@]4(C)[C@H]3CC[C@]12C,AC50,[1],84.4 µM (active)
same,AC50,[2],9.92 µM (active)
Oc1ccc(C(c2ccc(O)cc2)C(Cl)(Cl)Cl)cc1,AC50,[1],50 µM (active)
same,AC50,[2],39.9 µM (active)
CCCCC(CC)CN1C(=O)C2C3C=CC(C3)C2C1=O (stereo not drawn),outcome,[1],inactive
same,AC50,[2],50 µM (active)
CCCCOC(=O)[C@@H](C)Oc1ccc(Oc2ccc(C(F)(F)F)cn2)cc1,outcome,[1],inactive
same,outcome,[2],inactive
c1ccc(Nc2ccccc2)cc1,outcome,[1],inactive
same,outcome,[2],inactive
CC(C)CCCCCCc1ccc(O)cc1,outcome,[1],inactive
same,outcome,[2],inactive
S=C([S-])NCCNC(=S)[S-].[Mn+2],outcome,[1],inactive
same,outcome,[2],inactive
CCCN(CCC)c1c([N+](=O)[O-])cc(C(F)(F)F)c(N)c1[N+](=O)[O-],AC50,[1],31.8 µM (active)
same,AC50,[2],47.8 µM (active)
COC(=O)CSc1cc(N=c2sc(=O)n3n2CCCC3)c(F)cc1Cl,outcome,[1],inactive
same,outcome,[2],inactive
N[C@@H](Cc1cc(I)c(Oc2ccc(O)c(I)c2)c(I)c1)C(=O)O,outcome,[1],inactive
same,outcome,[2],inactive
CCOC(=O)COc1cc(-n2ncc(C(F)(F)F)c(C)c2=O)c(F)cc1Cl,outcome,[1],inactive
same,outcome,[2],inactive
O=C(Nc1ccc([N+](=O)[O-])cc1Cl)c1cc(Cl)ccc1O,AC50,[1],0.111 µM (active)
same,outcome,[2],inactive
S=C(S)NCCNC(=S)S.[Mn+2].[S-]C([S-])=NCCN=C([S-])[S-].[Zn+2],outcome,[1],inactive
same,outcome,[2],inactive
Cc1nn(C)c(Oc2ccccc2)c1C=NOCc1ccc(C(=O)OC(C)(C)C)cc1,outcome,[1],inactive
same,outcome,[2],inactive
